# Experimental data as given in PubChem BioAssay (EPA / NIEHS).
# “And” between values parts separate entries of the source, which are not always exact repeats. Equal values may be shown once. Records with an inconclusive call do not appear. A structure can be active in one record and inactive in another. The source made the active and inactive calls. The calls were made as follows: active = hit-call score of the fitted dose curve at least 0.9, where 1 is the maximum; inconclusive = response in the unintended direction; inactive = score below 0.9.
# Key:
# [1] = target: Estrogen receptor (Homo sapiens) (UniProt P03372); test: NVS_NR_hER: NovaScreen (NVS) Nuclear Receptor Binding Assay for human Estrogen Receptor (ER) (AID 2283348)
# Sequence of Estrogen receptor (Homo sapiens) (P03372 whole entry, looked up, the tested form may be a part): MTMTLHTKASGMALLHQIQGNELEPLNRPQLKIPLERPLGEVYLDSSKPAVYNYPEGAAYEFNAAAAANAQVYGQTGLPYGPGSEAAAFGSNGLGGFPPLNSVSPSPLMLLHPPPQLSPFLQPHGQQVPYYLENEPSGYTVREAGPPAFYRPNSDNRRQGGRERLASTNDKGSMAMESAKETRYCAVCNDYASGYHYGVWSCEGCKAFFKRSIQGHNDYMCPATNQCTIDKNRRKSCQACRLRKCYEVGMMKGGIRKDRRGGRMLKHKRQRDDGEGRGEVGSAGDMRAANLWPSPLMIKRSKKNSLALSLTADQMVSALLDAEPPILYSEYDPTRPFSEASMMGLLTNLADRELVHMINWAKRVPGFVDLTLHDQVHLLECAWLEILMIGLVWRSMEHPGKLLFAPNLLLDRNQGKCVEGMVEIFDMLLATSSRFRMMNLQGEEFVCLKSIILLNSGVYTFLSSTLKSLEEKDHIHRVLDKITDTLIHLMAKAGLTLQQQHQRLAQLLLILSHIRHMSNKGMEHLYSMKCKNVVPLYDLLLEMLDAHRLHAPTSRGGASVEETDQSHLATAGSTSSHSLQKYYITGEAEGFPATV
# How it was run: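 MCF7-derived receptor extract, radiolabelled ligand, competitive displacement. Read: scintillation counts at 18 h. DMSO = negative control/baseline. Primary 25 uM duplicate; follow-up concentration–response.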
# [2] = target: chimpanzee Androgen Receptor (AR), AR (gene 747460) (UniProt O97775); test: NVS_NR_cAR: NovaScreen (NVS) Nuclear Receptor Binding Assay for chimpanzee Androgen Receptor (AR) (AID 2283346);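 also: radioligand displacement from AR measured by scintillation counting in a cell-free assay; a loss of bound radioligand signal versus DMSO counts as binding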
# Sequence of chimpanzee Androgen Receptor (AR), AR (gene 747460) (O97775 whole entry, looked up): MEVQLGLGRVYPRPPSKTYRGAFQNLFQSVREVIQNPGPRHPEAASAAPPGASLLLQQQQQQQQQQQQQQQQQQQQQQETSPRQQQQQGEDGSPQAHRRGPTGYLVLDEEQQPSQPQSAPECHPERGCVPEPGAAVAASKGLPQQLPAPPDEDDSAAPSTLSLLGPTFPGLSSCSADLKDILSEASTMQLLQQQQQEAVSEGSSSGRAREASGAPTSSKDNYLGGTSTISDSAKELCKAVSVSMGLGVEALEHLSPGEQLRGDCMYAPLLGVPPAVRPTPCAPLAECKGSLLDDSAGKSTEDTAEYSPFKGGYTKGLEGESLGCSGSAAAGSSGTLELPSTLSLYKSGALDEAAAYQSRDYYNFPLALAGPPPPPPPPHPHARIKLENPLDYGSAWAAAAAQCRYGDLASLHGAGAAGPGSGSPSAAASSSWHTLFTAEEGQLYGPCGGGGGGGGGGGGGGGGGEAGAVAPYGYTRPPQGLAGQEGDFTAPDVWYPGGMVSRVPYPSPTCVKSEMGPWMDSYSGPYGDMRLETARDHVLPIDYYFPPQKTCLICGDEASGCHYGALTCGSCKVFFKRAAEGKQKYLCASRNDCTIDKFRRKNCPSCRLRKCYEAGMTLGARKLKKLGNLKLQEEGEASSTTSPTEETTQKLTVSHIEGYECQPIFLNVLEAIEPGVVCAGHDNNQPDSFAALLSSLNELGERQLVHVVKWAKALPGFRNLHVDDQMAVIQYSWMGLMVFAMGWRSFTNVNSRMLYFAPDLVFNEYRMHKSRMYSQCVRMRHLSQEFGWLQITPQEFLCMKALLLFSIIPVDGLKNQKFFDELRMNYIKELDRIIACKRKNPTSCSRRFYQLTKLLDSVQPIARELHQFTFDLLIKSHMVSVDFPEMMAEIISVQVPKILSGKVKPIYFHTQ
# How it was run: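 Radioligand binding to chimpanzee AR expressed in Sf9/Sf21 cells, cell-free, measured 72 h after dosing by lysate-based scintillation counting. Loss of signal vs DMSO; initial duplicate screen at 25 uM, actives retested in concentration series.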
# [3] = target: Estrogen receptor (Homo sapiens) (UniProt P03372); test: OT_ER_ERaERa_1440: Odyssey Thera (OT) 24-hour HEK293T Protein-Complementation Assay for Estrogen Receptor-alpha/-alpha Homodimer (AID 2283349);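 also: hits raise fluorescence above DMSO for agonists and antagonists alike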
# How it was run: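 Cells (HEK293T) carrying the fragment-tagged ERα LBD (aa 310-547) pair are treated with chemical for 24 hours. Nuclear and/or cytoplasmic fluorescence is then quantified on a laser scanning cytometer. Activity is scored as signal gain against DMSO.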
# [4] = target: rat Peripheral-type Benzodiazepine Receptor (PBR), Tspo (gene 24230) (UniProt P16257); test: NVS_MP_rPBR: NovaScreen (NVS) Membrane Protein Assay for rat Peripheral-type Benzodiazepine Receptor (PBR) (AID 2283335)
# Sequence of rat Peripheral-type Benzodiazepine Receptor (PBR), Tspo (gene 24230) (P16257 whole entry, looked up): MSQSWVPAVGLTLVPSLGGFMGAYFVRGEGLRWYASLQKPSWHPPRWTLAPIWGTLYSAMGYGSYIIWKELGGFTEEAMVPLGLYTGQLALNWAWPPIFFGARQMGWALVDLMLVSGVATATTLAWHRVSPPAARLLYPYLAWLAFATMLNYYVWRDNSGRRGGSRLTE
# How it was run: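 Competitive displacement of specific radioligand from rat kidney membrane PBR, read by filtration and scintillation after 1 h. Compounds first tested at 25 uM in duplicate, then in concentration series; signal loss relative to DMSO.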
# [5] = NVS_IC_rCaBTZCHL: NovaScreen (NVS) Ion Channel Assay for Calcium Channel, Type L, Benzothiazepine Site (CaBTZCHL) (AID 2283337)
# How it was run: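 Test chemicals were added to rat cortical membranes and incubated 1.5 h with a tritiated or iodinated radioligand for the benzothiazepine site. Bound ligand was separated by filtration and counted. Actives from the 25 uM duplicate screen were retested in concentration series.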
# [6] = target: bovine Gamma-Aminobutyric Acid Type A Receptor Agonist (GABAR Agonist), GABRA1 (gene 780973) (UniProt P08219); test: NVS_LGIC_bGABAR_Agonist: NovaScreen (NVS) Ligand-Gated Ion Channel Assay for bovine Gamma-Aminobutyric Acid Type A Receptor Agonist (GABAR Agonist) (AID 2283338)
# Sequence of bovine Gamma-Aminobutyric Acid Type A Receptor Agonist (GABAR Agonist), GABRA1 (gene 780973) (P08219 whole entry, looked up): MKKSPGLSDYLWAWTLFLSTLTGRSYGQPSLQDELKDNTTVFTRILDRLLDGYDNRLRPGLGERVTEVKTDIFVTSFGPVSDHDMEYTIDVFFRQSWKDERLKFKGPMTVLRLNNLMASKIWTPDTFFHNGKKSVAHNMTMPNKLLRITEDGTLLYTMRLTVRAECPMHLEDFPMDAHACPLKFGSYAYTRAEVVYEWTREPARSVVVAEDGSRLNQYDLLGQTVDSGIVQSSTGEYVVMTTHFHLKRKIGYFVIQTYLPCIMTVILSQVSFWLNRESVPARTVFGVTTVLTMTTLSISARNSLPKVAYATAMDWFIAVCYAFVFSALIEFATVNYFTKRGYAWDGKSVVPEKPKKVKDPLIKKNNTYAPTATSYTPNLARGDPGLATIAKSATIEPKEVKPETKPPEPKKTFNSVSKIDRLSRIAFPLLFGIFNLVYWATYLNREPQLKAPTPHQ
# How it was run: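 Radioligand binding to bovine cerebellar membranes in agonist format, read by filter-based scintillation counting after 1 h. Primary screen in duplicate at 25 uM, with actives followed in concentration series. Gain of signal versus DMSO.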
# [7] = target: rat Glutamate, MK-801 Agonist Site (GluNMDA_MK801), Grin1 (gene 24408) (UniProt P35439); test: NVS_LGIC_rGluNMDA_MK801_Agonist: NovaScreen (NVS) Ligand-Gated Ion Channel Assay for rat Glutamate, MK-801 Agonist Site (GluNMDA_MK801) (AID 2283340)
# How it was run: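 Rat forebrain membrane preparation; MK-801-site radioligand binding read by filtration and scintillation after 1.5 h. Single-point 25 uM duplicate screen, followed by singleton concentration series to 50 uM max; DMSO baseline.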
# [8] = system: guinea pig Histamine Receptor (H2), gene 100729734; test: NVS_GPCR_gH2: NovaScreen (NVS) G Protein-Coupled Receptor Assay for guinea pig Histamine Receptor (H2) (AID 2283342)
# Protocol: NVS_GPCR_gH2 is a biochemical, single-readout assay that uses extracted gene-proteins from Guinea pig striatal membranes in a tissue-based cell-free assay. Measurements were taken 1 hour after chemical dosing in a 96-well plate.NVS_GPCR_gH2 is one of one assay component(s) measured or calculated from the NVS_GPCR_gH2 assay. It is designed to make measurements of radioligand binding, a form of binding reporter, as detected with scintillation counting signals by Filter-based radiodetection technology.Data from the assay component NVS_GPCR_gH2 was analyzed into 1 assay endpoint. This assay endpoint, NVS_GPCR_gH2, was analyzed in the positive analysis fitting direction relative to DMSO as the negative control and baseline of activity. Using a type of binding reporter, loss-of-signal activity can be used to understand changes in the binding as they relate to the gene Hrh2. Furthermore, this assay endpoint can be referred to as a primary readout, because the performed assay has only produced 1 assay endpoint. To generalize the intended target to other relatable targets, this assay endpoint is annotated to the gpcr intended target family, where the subfamily is rhodopsin-like receptor.
# Binding assays used specific radioligands (tritiated, iodinated) with non-radioactive competitive displacement ligands in agonist or antagonist protocols (as indicated) and various reference compounds and inhibitors to titrate specific binding to receptors and transporters. Most enzyme assays (CYPs, kinases, phosphatases, proteases, HDACs) used recombinant protein and specific substrates (fluorescence mostly, some colorimetric and radioactive) and inhibitors, followed by a biochemical separation of substrate and product. All assays for the biochemical HTS were initially run in duplicate at a single concentration (10 uM for CYP450 assays and 25 uM for all others). Assay-chemical combinations meeting a pre-defined threshold (e.g., 30% inhibition and other criteria defined below) were then run in singleton concentration-response format with maximum concentration of 20 uM for CYPs and 50 uM for all others. Each assay was run with positive and negative controls, and concurrent controls on every plate. The follow-up (secondary) screen tested active chemical-pairs in concentration series, as well as a few additional assays not tested in the primary screen, some selected negative inactives, and several cases re-run in the concentration series for confirmatory purposes.
# NCBI gene 100848466 = test: NVS_NR_bPR: NovaScreen (NVS) Nuclear Receptor Binding Assay for bovine Progextron Receptor (PR) (AID 2283343);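 also: actives lower bound radioligand signal below DMSO meaning displacement of the label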
# How it was run: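 Scintillation counts of bound radioligand were read 18 hours after chemical addition to membranes extracted from bovine uterus. Displacement was scored as loss of signal relative to DMSO controls. Screening began at 25 uM in duplicate.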
# [9] = target: Voltage-gated inwardly rectifying potassium channel KCNH2 (Homo sapiens) (UniProt Q12809); test: NVS_IC_hKhERGCh: NovaScreen (NVS) Ion Channel Assay for human Potassium Channel ERG (KhERGCh) (AID 2283333)
# Sequence of Voltage-gated inwardly rectifying potassium channel KCNH2 (Homo sapiens) (Q12809 whole entry, looked up): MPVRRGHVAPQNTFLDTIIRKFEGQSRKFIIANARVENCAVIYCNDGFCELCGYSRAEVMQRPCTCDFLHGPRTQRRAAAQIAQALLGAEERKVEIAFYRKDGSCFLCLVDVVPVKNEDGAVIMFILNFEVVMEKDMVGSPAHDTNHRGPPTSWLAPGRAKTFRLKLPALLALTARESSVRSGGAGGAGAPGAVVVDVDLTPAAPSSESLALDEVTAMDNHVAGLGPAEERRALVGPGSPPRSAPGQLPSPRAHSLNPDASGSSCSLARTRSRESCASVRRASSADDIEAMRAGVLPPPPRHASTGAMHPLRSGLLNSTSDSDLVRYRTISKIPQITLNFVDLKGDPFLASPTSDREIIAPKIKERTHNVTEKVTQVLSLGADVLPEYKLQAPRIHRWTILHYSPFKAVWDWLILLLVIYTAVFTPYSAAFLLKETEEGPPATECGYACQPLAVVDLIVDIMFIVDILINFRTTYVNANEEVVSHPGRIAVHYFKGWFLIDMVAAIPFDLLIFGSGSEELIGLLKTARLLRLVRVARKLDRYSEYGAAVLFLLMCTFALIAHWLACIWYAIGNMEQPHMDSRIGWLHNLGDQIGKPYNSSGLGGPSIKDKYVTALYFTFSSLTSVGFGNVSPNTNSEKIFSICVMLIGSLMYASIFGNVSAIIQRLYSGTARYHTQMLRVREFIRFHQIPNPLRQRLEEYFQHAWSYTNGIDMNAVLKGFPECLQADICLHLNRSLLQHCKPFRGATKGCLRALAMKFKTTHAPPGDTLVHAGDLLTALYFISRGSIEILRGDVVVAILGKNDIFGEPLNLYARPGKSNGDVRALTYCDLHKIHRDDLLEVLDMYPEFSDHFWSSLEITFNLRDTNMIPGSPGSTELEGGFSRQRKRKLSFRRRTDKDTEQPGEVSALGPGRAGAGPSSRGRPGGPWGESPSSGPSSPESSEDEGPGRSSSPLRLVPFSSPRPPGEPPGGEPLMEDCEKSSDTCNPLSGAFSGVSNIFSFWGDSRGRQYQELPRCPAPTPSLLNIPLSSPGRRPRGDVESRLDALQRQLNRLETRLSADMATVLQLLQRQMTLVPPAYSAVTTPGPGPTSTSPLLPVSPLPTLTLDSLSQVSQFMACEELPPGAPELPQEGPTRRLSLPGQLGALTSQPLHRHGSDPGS
# How it was run: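 Membranes from CHO cells expressing human ERG; displacement of radioligand measured by filtration and scintillation after 0.75 h. Single-concentration duplicate screen at 25 uM, then concentration-response for actives; DMSO baseline.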
smiles,measurement,setting,value
C[C@]12CC[C@@H]3c4ccc(O)cc4CC[C@H]3[C@@H]1CC[C@@H]2OC(=O)CCC1CCCC1,AC50,[1],0.00446 µM (active)
Cc1cc(C(=C2C=CC(=Nc3ccc(S(=O)(=O)O)cc3)C=C2)c2ccc(Nc3ccc(S(=O)(=O)O)cc3)cc2)cc(S(=O)(=O)O)c1N,AC50,[2],15.5 µM (active)
same,outcome,[3],inactive
CCC1CO1 (stereo not drawn),AC50,[2],5 µM (active)
CC(C)c1c(C(=O)Nc2ccccc2)c(-c2ccccc2)c(-c2ccc(F)cc2)n1CC[C@@H](O)C[C@@H](O)CC(=O)O,AC50,[4],0.729 µM (active)
O=C1Cc2ccccc2N1c1c(Cl)cccc1Cl,outcome,[1],inactive
O=C(NCc1ncc(C(F)(F)F)cc1Cl)c1c(Cl)cccc1Cl,AC50,[4],0.005 µM (active)
c1cnc2c(c1)ccc1cccnc12,outcome,[4],inactive
CN(C)CCOC(c1ccccc1)c1ccccc1,AC50,[5],5.8 µM (active)
same,outcome,[6],inactive
same,outcome,[7],inactive
same,AC50,[8],4.71 µM (active)
same,outcome,[3],inactive
CCCCCCOC(=O)c1ccc(O)cc1,AC50,[1],5.86 µM (active)
CCCCCCCCCCCCOS(=O)(=O)O,AC50,NCBI gene 100848466,25.5 µM (active)
CCCCCCCC(OC)OC,outcome,[4],inactive
C[C@]12CC[C@@H]3c4ccc(O)cc4CC[C@H]3[C@@H]1C[C@@H](O)[C@@H]2O,outcome,[2],inactive
O=C1OC2(c3ccccc31)c1cc(I)c(O)c(I)c1Oc1c2cc(I)c(O)c1I,AC50,[2],21.6 µM (active)
same,outcome,[2],inactive
O=C(CCCN1CCC(O)(c2ccc(Cl)cc2)CC1)c1ccc(F)cc1,outcome,[9],inactive
same,AC50,[5],2.55 µM (active)
same,outcome,[6],inactive
same,outcome,[7],inactive
same,AC50,[8],1.65 µM (active)
CCCCCCCCCCCCCCCCCC[N+](C)(C)Cc1ccccc1,AC50,[4],12.5 µM (active)
same,outcome,[5],inactive
N=C(N)c1ccc(OCCCCCOc2ccc(C(=N)N)cc2)cc1,AC50,[5],2.33 µM (active)
same,AC50,[7],35.8 µM (active)
same,AC50,[8],6.98 µM (active)
same,outcome,[1],inactive
same,outcome,[3],inactive
CCCCCc1ccc(O)cc1,outcome,[4],inactive
CCCCCCCCCCCC,AC50,[4],5.18 µM (active)
C/C=C/C(=O)C1=C(C)CCCC1(C)C,AC50,[4],16.8 µM (active)
CC(C)[C@@H]1CC[C@@H](C)C[C@H]1O,AC50,[2],0.376 µM (active)
CC(C)(c1ccc(Oc2ccc(N)cc2)cc1)c1ccc(Oc2ccc(N)cc2)cc1,outcome,[2],inactive
CCCCc1oc2ccccc2c1C(=O)c1cc(I)c(OCCN(CC)CC)c(I)c1,AC50,[4],10.9 µM (active)
same,AC50,[5],1.81 µM (active)
same,AC50,[8],9.85 µM (active)
same,outcome,[3],inactive
COc1cc(OC)nc(NC(=O)NS(=O)(=O)Nc2ccccc2C(=O)N(C)C)n1,outcome,[4],inactive
CN(C)c1ccc(C(=C2C=CC(=[N+](C)C)C=C2)c2ccccc2)cc1,AC50,[4],8.3 µM (active)
C=CC(C)(CCC=C(C)C)OC(C)=O (stereo not drawn),outcome,[5],inactive
same,AC50,[1],6.92 µM (active)
same,outcome,[3],inactive
NC(=NCCCCCCN=C(N)/N=C(\N)Nc1ccc(Cl)cc1)/N=C(\N)Nc1ccc(Cl)cc1,AC50,[5],8.58 µM (active)
same,AC50,[1],9.07 µM (active) and 13.5 µM (active) and 19.2 µM (active)
same,outcome,[3],inactive
